According to the supplement of paper PMC13380429:

System: Vero E6 infected with SARS-CoV-2
Assay: inhibition of SARS-CoV-2 cytopathic effect; higher = more antiviral protection, active = above 15
Conditions: 48 h

Row | Structure (SMILES) | inhibition of SARS-CoV-2 cytopathic effect (1 nM) | inhibition of SARS-CoV-2 cytopathic effect (8.33 nM) | inhibition of SARS-CoV-2 cytopathic effect (100 nM) | inhibition of SARS-CoV-2 cytopathic effect (833.33 nM) | inhibition of SARS-CoV-2 cytopathic effect (10000 nM)
1 | C[C@@H](NC(=O)[C@@H](N)Cc1ccc(O)cc1)C(=O)NCC(=O)N(C)[C@@H](Cc1ccccc1)C(=O)N[C@H](CO)CC[S+](C)[O-] (stereo not given in full) | -0.57% (inactive) | -1.1% (inactive) | -1.84% (inactive) | -0.24% (inactive) | 0.65% (inactive)
2 | Cn1ncnc1[C@H]1c2n[nH]c(=O)c3cc(F)cc(c23)N[C@@H]1c1ccc(F)cc1 [talazoparib] | 0.71% (inactive) | 2.94% (inactive) | 2.17% (inactive) | -0.1% (inactive) | -3.8% (inactive)
3 | C[C@H](N)[C@H](O)c1cccc(O)c1 [metaraminol] | 5.57% (inactive) | 5.04% (inactive) | 2.34% (inactive) | 1.83% (inactive) | 1.14% (inactive)
4 | CC(CNS(=O)(=O)C(C)C)c1ccc(-c2ccc(C#N)cc2)cc1 (stereo not given) | -2% (inactive) | 0.02% (inactive) | 0.68% (inactive) | 0.84% (inactive) | 0.85% (inactive)
5 | COc1ccc(CCN(C)CCc2ccc(OC)c(OC)c2)cc1OC | 0.34% (inactive) | 3.91% (inactive) | 0.58% (inactive) | 4.35% (inactive) | 3.64% (inactive)
6 | COc1ccc(Nc2nccc(NCCO)n2)cc1 [cardiogenol-C] | 0.83% (inactive) | -0.02% (inactive) | -0.4% (inactive) | 0.3% (inactive) | 1.2% (inactive)
7 | C[C@H](NC(=O)c1sccc1OCc1ccc(Cl)cc1)c1ccccc1 | -2.57% (inactive) | -2.87% (inactive) | -1.08% (inactive) | -1.14% (inactive) | -0.53% (inactive)
8 | COc1ccc([C@@H]2CC(=O)c3c(O)cc(O)cc3O2)cc1O [hesperetin] | 1.09% (inactive) | 3.18% (inactive) | 4.54% (inactive) | 0.97% (inactive) | 0.11% (inactive)
9 | CC(=O)O[C@]1(C(C)=O)CC[C@H]2[C@@H]3CCC4=CC(=O)CC[C@]4(C)[C@H]3CC[C@@]21C [hydroxyprogesterone-acetate] | -3.23% (inactive) | 0.18% (inactive) | -2.75% (inactive) | 0.45% (inactive) | 10.9% (inactive)
10 | N=C(N)NCCC[C@H](NC(=O)c1sccc1NS(=O)(=O)c1cccc2nsnc12)C(=O)O | -1.17% (inactive) | 0.96% (inactive) | 1.72% (inactive) | 0.4% (inactive) | 1.98% (inactive)
11 | Cc1cc(C)c2nc(-c3ccccn3)cc(C(=O)Nc3ccc(S(=O)(=O)Nc4onc(C)c4C)cc3)c2c1 | -1.1% (inactive) | 1.15% (inactive) | -0.62% (inactive) | -9.3% (inactive) | -3.05% (inactive)
12 | COc1cc2c(Nc3ccc(Cl)c(Cl)c3F)ncnc2cc1OC[C@@H]1C[C@@H]2CN(C)C[C@@H]2C1 | -2.06% (inactive) | -2.66% (inactive) | -5.42% (inactive) | -14.7% (inactive) | -22.4% (inactive)
13 | OCC(Br)(Br)Br [tribromoethanol] | 3.45% (inactive) | 0.33% (inactive) | 2.81% (inactive) | 4.01% (inactive) | 1.49% (inactive)
14 | Cc1ccc(-n2nc(C(C)(C)C)cc2NC(=O)Nc2ccc(OCCN3CCOCC3)c3ccccc23)cc1 [doramapimod] | -2.22% (inactive) | 1.14% (inactive) | -0.73% (inactive) | 4.29% (inactive) | 8.03% (inactive)
15 | NCCCC[C@H](NC(=O)[C@@H](Cc1cc(Br)c(O)c(Br)c1)NC(=O)N1CCC(N2Cc3ccccc3NC2=O)CC1)C(=O)N1CCN(c2ccncc2)CC1 | 0.88% (inactive) | 0.87% (inactive) | 2.08% (inactive) | -1.34% (inactive) | 0.72% (inactive)
16 | NCCCCCC(=O)O [aminocaproic-acid] | -7.62% (inactive) | -2.22% (inactive) | 1.68% (inactive) | 1.01% (inactive) | -2.29% (inactive)
17 | N#Cc1ccc(Oc2ccc3c(c2)COB3O)cc1 [crisaborole] | 0.74% (inactive) | 0.97% (inactive) | 1.46% (inactive) | -0.75% (inactive) | 4.65% (inactive)
18 | O=C(Nc1ccc(S(=O)(=O)Nc2nccs2)cc1)C(c1ccccc1)c1ccccc1 | -0.78% (inactive) | 3.67% (inactive) | 2.47% (inactive) | 2.29% (inactive) | -2.52% (inactive)
19 | CC(C)(C)/[N+]([O-])=C/c1ccc(S(=O)(=O)O)cc1S(=O)(=O)O | -1.02% (inactive) | -0.15% (inactive) | -0.41% (inactive) | 0.47% (inactive) | 0.8% (inactive)
20 | c1ccc(C2CN3CCSC3=N2)cc1 (stereo not given) [tetramisole] | 0.71% (inactive) | 1.55% (inactive) | 0.335% (inactive) | 6.51% (inactive) | 2.84% (inactive)

Row | Structure (SMILES) | inhibition of SARS-CoV-2 cytopathic effect (1 nM) | inhibition of SARS-CoV-2 cytopathic effect (8.33 nM) | inhibition of SARS-CoV-2 cytopathic effect (100 nM) | inhibition of SARS-CoV-2 cytopathic effect (833.33 nM) | inhibition of SARS-CoV-2 cytopathic effect (10000 nM)
21 | CN1CCN(C(c2ccccc2)c2ccc(Cl)cc2)CC1 (stereo not given) [chlorcyclizine] | -1.24% (inactive) | 1.4% (inactive) | -0.05% (inactive) | -3.64% (inactive) | -10.6% (inactive)
22 | N#C/C(=C\c1ccc(O)c(O)c1)C(=O)NCCCc1ccccc1 | -2.32% (inactive) | -2.1% (inactive) | -0.73% (inactive) | 0.57% (inactive) | 0.75% (inactive)
23 | COc1ccc2nc3cc(Cl)ccc3c(Nc3cc(CN4CCCC4)c(O)c(CN4CCCC4)c3)c2n1 [pyronaridine] | 3.08% (inactive) | 4.56% (inactive) | 8.6% (inactive) | 3.79% (inactive) | -18.6% (inactive)
24 | c1ccc(-c2nn3c(c2-c2ccnc4cc(OCCN5CCOCC5)ccc24)CCC3)nc1 | -0.68% (inactive) | 0.41% (inactive) | 1.87% (inactive) | -0.96% (inactive) | 0.94% (inactive)
25 | C[C@H]1CN(C[C@H](Cc2ccccc2)C(=O)NCC(=O)O)CC[C@@]1(C)c1cccc(O)c1 [alvimopan] | 1.74% (inactive) | 3.07% (inactive) | 3.04% (inactive) | -0.26% (inactive) | 2.12% (inactive)
26 | O=C(NCCCN1CCC2(CC1)OCc1ccccc12)[C@H]1CCCN1Cc1ccccc1 | -4.44% (inactive) | -4.12% (inactive) | -5.12% (inactive) | -1.81% (inactive) | 0.56% (inactive)
27 | Clc1cccc(/C=N/N=C/c2cccc(Cl)c2)c1 [3,3'-dichlorobenzaldazine] | 2.78% (inactive) | 1.74% (inactive) | 1.33% (inactive) | 1.92% (inactive) | 1.46% (inactive)
28 | CCCCCCCCCCCCC/C=C/[C@@H](O)[C@@H](N)CO[P@](=O)(O)OCC[N+](C)(C)C [sphingosylphosphorylcholine] | -0.9% (inactive) | -2.99% (inactive) | 3.74% (inactive) | -2.02% (inactive) | 3.54% (inactive)
29 | Nc1ncnc2c1ncn2[C@@H]1O[C@H](COP(=O)(O)OP(=O)(O)OP(=O)(O)O)[C@@H](O)[C@H]1O | -0.89% (inactive) | -1.33% (inactive) | -0.6% (inactive) | 2.57% (inactive) | 2.48% (inactive)
30 | CCCCOc1c(C(=O)c2c(F)cc(C)cc2F)c[nH]c2nncc1-2 | 0.56% (inactive) | -0.26% (inactive) | 0.08% (inactive) | -0.55% (inactive) | -3.38% (inactive)
31 | CC1=CC[C@@H](C(C)(C)O)C[C@@H]1O [sobrepin] | -10% (inactive) | -11.1% (inactive) | -11.4% (inactive) | -13.5% (inactive) | -10.4% (inactive)
32 | C[n+]1cc2c3c(ccc2c2ccc4cc5c(cc4c21)OCO5)OCO3 [sanguinarium-chloride] | 0.27% (inactive) | 0.22% (inactive) | -1.52% (inactive) | 2.52% (inactive) | -25.4% (inactive)
33 | Cc1cc(C)c(Nc2ccnc(Nc3ccc(C#N)cc3)n2)c(C)c1 [dapivirine] | -0.02% (inactive) | -0.53% (inactive) | 0.06% (inactive) | 2.16% (inactive) | -8.23% (inactive)
34 | C[C@]12CC[C@@H]3c4ccc(O)cc4CC[C@H]3[C@@H]1CCC2=O [estrone] | 1.09% (inactive) | 1.93% (inactive) | -0.92% (inactive) | 0.5% (inactive) | 2.53% (inactive)
35 | COc1c(C)c2c(c(O)c1C/C=C(\C)CCC(=O)OCCN1CCOCC1)C(=O)OC2 [mycophenolate-mofetil] | -1.57% (inactive) | 0.08% (inactive) | 0.94% (inactive) | -5.7% (inactive) | 16.8% (active)
36 | CN(C(=O)CN(CCO)CC(=O)N(C)C(C)(C)Cc1ccccc1)C(C)(C)Cc1ccccc1 [oxethazaine] | -2.13% (inactive) | -0.95% (inactive) | 0.87% (inactive) | -0.57% (inactive) | -13.9% (inactive)
37 | CC(C)(C)n1nc(-c2cccc3ccccc23)c2c(N)ncnc21 [1-naphthyl-PP1] | 0.05% (inactive) | 1.77% (inactive) | 1.73% (inactive) | 1.24% (inactive) | -4.31% (inactive)
38 | CC1(CN2CCC(n3c(=O)[nH]c4ccccc43)CC2)OCc2ccccc2-n2cccc21 (stereo not given) [zaldaride] | 4.94% (inactive) | -0.44% (inactive) | 4.25% (inactive) | -2.81% (inactive) | -4.06% (inactive)
39 | Cc1onc(O)c1C[C@@H](N)C(=O)O (racemic) | 0.825% (inactive) | 1.39% (inactive) | 2.15% (inactive) | 2.51% (inactive) | 1.4% (inactive)
40 | CN1C(C(=O)Nc2ccccn2)=C(O)c2sc(Cl)cc2S1(=O)=O [lornoxicam] | -2.9% (inactive) | -0.66% (inactive) | -1.36% (inactive) | 0.9% (inactive) | -0.69% (inactive)
